# Experimental data reported in PubChem BioAssay AID1259415 (National Center for Advancing Translational Sciences (NCATS), 2018).
# Several values for one entry are separate records, joined by “and”; a condition that tells them apart may be missing. Equal entries are not always repeated. About 18,000 (4.4%) of roughly 410,000 compounds were called active. Inconclusive results (about 7%) are left out. The sample holds actives, similar compounds and a random draw of the others, so the mix is not that of the screen. Values without a mark were called inactive. Rule as the data show it: active = activity change below about -60%; inconclusive = no clear call, values can overlap the other calls; inactive = above about -39%.
# Experiment: qHTS Assay for inhibitors of the human cytomegalovirus (HCMV)
# Conditions: HFF cells, HCMV-luciferase reporter, 72 h; at 57.5 µM; stronger effect = lower value
# Outline: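 Human foreskin fibroblasts infected with luciferase-reporter HCMV at MOI 1 PFU/cell, compounds at two doses. Luciferase measured 72 h post infection; normalized to buffer-only basal and Salinomycin (10uM) controls.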
# % is scaled to controls: 0 for no effect and ±100 for the full control effect.
row,SMILES,"activity change, negative = inhibition"
1,CCN(C(=O)COC(=O)c1cc(NS(=O)(=O)c2ccc(Cl)c([N+](=O)[O-])c2)ccc1O)C1CCCCC1,-23%
2,COc1ccc(C2N=C(N)N=C(N)N2c2ccccc2)cc1OC (stereo not given),14%
3,COc1ccc(Cl)cc1NC(=O)CSc1nc(-c2cccs2)cc(C(F)(F)F)n1,-23.8%
4,Cc1cc(C)c(NC(=O)c2cc3sc(Cl)cc3n2C)c(C)c1,-0.202%
5,Cc1ccc2oc3c(c(=O)c2c1)C(c1ccc(O)cc1)N(Cc1ccc2c(c1)OCO2)C3=O (stereo not given),-1.21%
6,Cn1c2ccccc2c(=O)c2c(=O)n(Cc3ccco3)c(COc3ccccc3)nc21,-81.5% (active)
7,OCCCNc1nccc(-c2cc(Nc3cccc(Cl)c3)ncn2)n1,-97.8% (active)
8,COc1ccc(C(=O)CSc2c(C(C)C)cnc3c2c(=O)n(C)c(=O)n3C)cc1,8.98%
9,O=S(=O)(Nc1ncnc2sccc12)c1cccc(F)c1,30.2%
10,CC(=O)Nc1ccc(S(=O)(=O)NCC2CCC(C(=O)NCCc3ccccc3)CC2)cc1 (stereo not given),0% and -12.6%
11,CCOC(=O)CSC1=Nc2ccccc2C2=NC(CCC(=O)NCc3ccc(F)cc3)C(=O)N12 (stereo not given),-5.13%
12,CCCN(C(=O)Cn1ncc2c([nH]c3ccc(C)cc32)c1=O)c1ccccc1C,-8.94%
13,CN(CCc1ccccc1)c1ccc([N+](=O)[O-])cn1,12.9%
14,CCCCc1nnc(NC(=O)CSc2nc(N)cc(=O)[nH]2)s1,-10.9%
15,COc1cc(C(=O)Nc2cc(C(F)(F)F)ccc2-n2cncn2)cc(OC)c1OC,-20%
16,COc1ccc(NC(=O)c2ccco2)cc1NC(=O)COc1ccc(C)c(C)c1,23.1%
17,CCC(=O)Nc1ccc2nc(SCC(=O)N3CCc4ccccc43)sc2c1,29.6%
18,O=C(Nn1cc(C(=O)N2CCN(c3ccccc3F)CC2)c2ccccc2c1=O)c1cnccn1,43.2%
19,O=C(CSc1nc(C2CC2)nc2ccccc12)Nc1ccc2c(c1)OCCO2,-71.4% (active)
20,CC1CCCN(Cc2nc3c(c(=O)n(C)c(=O)n3C)n2CC(=O)c2ccccc2)C1 (stereo not given),-14.9%

row,SMILES,"activity change, negative = inhibition"
1,Cc1ccc2ncc(C(=O)Nc3ccc(OC(F)(F)F)cc3)c(=O)n2c1,19.1%
2,CCCCNC(=O)c1cc(-c2ccc(Cl)c(Cl)c2)on1,27.6%
3,CCOC(=O)CSc1ncc(-c2cccc(Cl)c2)cn1,23.7%
4,O=C(Nc1nnc(C2COc3ccccc3O2)o1)c1ccc(F)cc1 (stereo not given),-81.3% (active)
5,N=c1ccccn1Cc1ccccc1,-18.5%
6,CC(=O)N1CCCc2cc(S(=O)(=O)N3CCCC(C(=O)N4CCN(c5cccc(Cl)c5)CC4)C3)ccc21 (stereo not given),-72.9% (active) and -95.8% (active)
7,COc1ccccc1NC(=O)C1=C(C)Nc2ncnn2C1c1sccc1C (stereo not given),18%
8,O=C(O)c1cc2c(cc1NC(=O)c1c(F)cccc1Cl)OCCCO2,-29.4%
9,O=C(CCCN1C(=O)/C(=C/c2ccccc2)SC1=S)Nc1ccc(O)cc1,-85.4% (active)
10,C/C(=N\NC(=O)c1ccccc1F)c1ccccn1,-113% (active)
11,CC(=O)N1CCc2cc(S(=O)(=O)Nc3ccccc3N3CCN(C)CC3)ccc21,-37.8%
12,Cn1cnc(C(F)(F)F)c1-c1ccc([N+](=O)[O-])cc1,-9.95%
13,Cc1cc(NC(=O)CCC(=O)N(c2cccc(F)c2)C(C(=O)NC2CCCC2)c2ccncc2)no1 (stereo not given),-19.9%
14,CCN(CCCNC(=O)c1ccc2c(c1)NC(=O)CN2C)c1cccc(C)c1,-95.1% (active)
15,COc1cccc(CNc2nccn(-c3ccc(OC)c(OC)c3)c2=O)c1,13.5%
16,Cc1cccc(-c2nc(SCc3ccc(Br)cc3)n3[nH]c(=O)cc3n2)c1,-0.292%
17,Cc1ccc(/C=N/NC(=O)COc2ccccc2-c2ccccc2)cc1,-81.9% (active)
18,COc1cc(OC)c(OC)cc1/C=C/c1nc2ccccc2c(=O)n1-c1ccc(Br)c(C)c1,3.49%
19,O=c1cc(CSc2ccccn2)nc(N2CCN(c3ccccc3)CC2)[nH]1,15.5%
20,CCOc1ccc(NC(=O)c2cnn(-c3ccccc3)c2-n2cccc2)cc1,-19.9%
